In PMC7819943, “Rice protein-binding microarrays: a tool to detect cis-acting elements near promoter regions in rice” one finds binding signal data, which are given here for 44 sequences.

In all, about 68,000 sequences were measured (“fluorescence intensity (a.u.)”: median about 9,100, highest 2% from about 16,000 on). The list comes from a sample in which the highest values are over-represented; it also holds similar and randomly drawn sequences.

Sequence of OsWRKY34 (Q0JBA9 entry or part of it): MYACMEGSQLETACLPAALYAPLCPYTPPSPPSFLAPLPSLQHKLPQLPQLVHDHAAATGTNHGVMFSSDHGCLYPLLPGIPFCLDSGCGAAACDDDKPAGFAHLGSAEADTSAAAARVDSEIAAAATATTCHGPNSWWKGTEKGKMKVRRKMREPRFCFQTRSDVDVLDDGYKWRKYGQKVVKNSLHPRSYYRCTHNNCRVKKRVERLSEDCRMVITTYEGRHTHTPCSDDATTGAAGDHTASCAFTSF

For the experiment, the target named is OsWRKY34 (Oryza sativa, UniProt Q0JBA9 1-250). The experiment can be described thus: protein-binding microarray (RPBM); PBS, 2% BSA, 51.3 ng/ul salmon testes DNA, 50 uM zinc acetate, 200 nM TF, 25 C, 1 h; high values mean tight binding. The note with it: protein: recombinant; tags: N-terminal polyhistidine and DsRed monomer fusion (pET32a); label: CyDye5-dUTP incorporated in the synthesized complementary strand; 3' TTTTT single-stranded linker to array surface; dsDNA, one strand shown. The gist of the method:
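The binding signal is fluorescence intensity per feature, in arbitrary units, read on an Axon 4000B scanner. Polyhistidine- and DsRed-tagged transcription factors (N-terminal fusions) from E. coli BL21-CodonPlus were purified on Ni–NTA and applied at 200 nM for 1 h at 25 °C to a double-stranded, BSA-blocked custom Agilent array in buffer with 50 µM zinc acetate.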
For “CTCTCTCCAATCTCCATCTCTCTGTCTGATTTGTAATCTTCGGAGTCACCTAGTGCAG”, the binding signal is 16500 fluorescence intensity (a.u.). To “GTCACCGTCTCGTCTCCGTCTCCGCCGCTCGTCGTCGACCCGGAGTCACCTAGTGCAG” belongs 12600 fluorescence intensity (a.u.); to “TCCACGTTGACCACATCGCGTCACACCGTCCACGACTTTTCGGAGTCACCTAGTGCAG”, 12700 fluorescence intensity (a.u.). Turning to “TGAGAAGCACCGCTCTCTCCTGCACCCGTCTCACGTGCACCGGAGTCACCTAGTGCAG”, the binding signal was 8300 fluorescence intensity (a.u.). In the case of “TCAGCAATCTCTCTTTCTACTAGGGTCTCTTCTACCAGCGCGGAGTCACCTAGTGCAG”, the binding signal is 8070 fluorescence intensity (a.u.).

“TCTCTTTCTCTCTCTCCTCTTCTTCCTTGGCGAGTTGTGCCGGAGTCACCTAGTGCAG”: the binding signal was 8080 fluorescence intensity (a.u.).

“ACCATCAAGTTCTGCTTTTCTTCCCCATGTTTTTTTGCCCCGGAGTCACCTAGTGCAG”: the binding signal was 10700 fluorescence intensity (a.u.). To “TCTCTCCATCCATCCCTGCTGCTTCTCCATCTCGCATCTGCGGAGTCACCTAGTGCAG” belongs 16700 fluorescence intensity (a.u.); to “TATACGACGCCGTTGACTTTTTAAGATACGTTAGACCATTCGGAGTCACCTAGTGCAG”, 20300 fluorescence intensity (a.u.). With “TTCAAAATGTTTGATACCGTTGACTTTTTAGCACATTTTGCGGAGTCACCTAGTGCAG” the figure was 29400 fluorescence intensity (a.u.). With “AGGAGAGGGGTTTACTCGGTTGAGGATTTTCTTGTTCTCACGGAGTCACCTAGTGCAG” the figure was 8180 fluorescence intensity (a.u.); with “TGCTGTGGTGTGGTGTGGTGTGAATTTTGTTGATTGGTCGCGGAGTCACCTAGTGCAG”, 8750 fluorescence intensity (a.u.). Turning to “ACGTCTCCACCACCACCACCGGCCAAACGCCGACCTCATCCGGAGTCACCTAGTGCAG”, the binding signal was 9450 fluorescence intensity (a.u.). As for “CACCTGCCTCCTCCTACCACCAGCCGCCGCCGACGACTAACGGAGTCACCTAGTGCAG”, the binding signal was 8550 fluorescence intensity (a.u.). To “AATCACCTCCCTTATCTTACCTGCATGACAAATGCCTCGACGGAGTCACCTAGTGCAG” belongs 8590 fluorescence intensity (a.u.); to “GGTTATGGGCGGGTTGAGCAATGTTTTTCATGATTAGTCTCGGAGTCACCTAGTGCAG”, 18600 fluorescence intensity (a.u.); to “AATATAGTTGCTGATGCGCTGTCCAGGATGCCTGTTATACCGGAGTCACCTAGTGCAG”, 9400 fluorescence intensity (a.u.). On to “TAGCTGTTTGGTCTTGCTGGTGGTGGTGGGTGAGTGTTGGCGGAGTCACCTAGTGCAG”, for which the binding signal is 11200 fluorescence intensity (a.u.). To “TGCAGTGGCTCCGTCGCTCAGTGAACATCCAGTCCCATTTCGGAGTCACCTAGTGCAG” belongs 9900 fluorescence intensity (a.u.); to “GTGGGGTTGGGTTACGTGGTGGAGCTGAGCCCGGCGGCGCCGGAGTCACCTAGTGCAG”, 11600 fluorescence intensity (a.u.).

With “TCTTCGGCCTCTCCGCCTCCGCCATTGACAGCGTTGACCACGGAGTCACCTAGTGCAG”, the binding signal was 18300 fluorescence intensity (a.u.). Consider “ACATTCTCTTATACCCATCACAATCATTTGCTCAATAGGGCGGAGTCACCTAGTGCAG”, for which the binding signal is 8620 fluorescence intensity (a.u.). To “TCTTTATTTACCTTTTTTTGAGTCGGACTTCTTTTTCTTTCGGAGTCACCTAGTGCAG” belongs 8240 fluorescence intensity (a.u.); to “AAACTAATTTTCTGTGACACTTCCAAGTGCATACCGGAGTCGGAGTCACCTAGTGCAG”, 8660 fluorescence intensity (a.u.); to “AATGTTTGACACCGTTGACTTTTTAGTACGTGTTTGTCCACGGAGTCACCTAGTGCAG”, 30200 fluorescence intensity (a.u.).

As to “CGTACCTTCTCTGTTGAATCTCCTGTTCGCTTTTCTGTTACGGAGTCACCTAGTGCAG”, the binding signal was 9160 fluorescence intensity (a.u.). To “GGTTGGGGCGTGGGCGGCTGGGCGCGTGGGTTGCCCGCGACGGAGTCACCTAGTGCAG” belongs 15600 fluorescence intensity (a.u.); to “CACTGCCACTCGCCACCCAGCTCCGTCCTATGCCTCCGCGCGGAGTCACCTAGTGCAG”, 12400 fluorescence intensity (a.u.).

As for “GGGTTTTCCACGTTAAATCTCGTGTCTTCTGTGTTTGATCCGGAGTCACCTAGTGCAG”, the binding signal was 12000 fluorescence intensity (a.u.). With “TGGTTTGGTTTGGTTCTTTGTTGTTGCTGCCGCTGCCGCGCGGAGTCACCTAGTGCAG” the figure was 31400 fluorescence intensity (a.u.). For the sequence “GCGCCCACGAACCTTGTCTTCAAGCAATCCCACACTTCCTCGGAGTCACCTAGTGCAG”, the binding signal is 9490 fluorescence intensity (a.u.).

With “TTCTTGGTTTTGAGTTCTCTTCTCGGTTTTCTCTTTAGCGCGGAGTCACCTAGTGCAG”, the binding signal was 9000 fluorescence intensity (a.u.). As for “GTCAAACATCAACTTTTCCGTCACATCAAATGTTTGGACACGGAGTCACCTAGTGCAG”, the binding signal is 8670 fluorescence intensity (a.u.). Turning to “TCATTTTGTATTTTGTTGTCTCTGTCTTGCTGTTCCCTCGCGGAGTCACCTAGTGCAG”, the binding signal is 8810 fluorescence intensity (a.u.). As to “TCCTCTTGCAATCATTCACTCTCCTTGCTCGATTCTATAACGGAGTCACCTAGTGCAG”, the binding signal was 11300 fluorescence intensity (a.u.). To “TCAAAATGTTTAACGCCGTTGACTTTTTAGCACATTTTTGCGGAGTCACCTAGTGCAG” belongs 33000 fluorescence intensity (a.u.); to “ATATGTCTGACTTGTACTTTTATGTTATTTTTCCTCTAATCGGAGTCACCTAGTGCAG”, 13900 fluorescence intensity (a.u.). As for “TATGTCACGTATAAAATTCTAATGCTAGCTAACTACCATACGGAGTCACCTAGTGCAG”, the binding signal is 8340 fluorescence intensity (a.u.). With “TTTTCTTTCTTTTTCTTTTTTTTTATCGTTTTGTTCTTCTCGGAGTCACCTAGTGCAG” the figure was 10500 fluorescence intensity (a.u.); with “CTTCTTCTTGTCCTGCGCAACCGATGGGCGGGTTCTTGATCGGAGTCACCTAGTGCAG”, 18800 fluorescence intensity (a.u.); with “GGAGGTGGGGATGGTGGGAGGTTTTGGTTTGGTAAAATAGCGGAGTCACCTAGTGCAG”, 19800 fluorescence intensity (a.u.). Regarding “GAAATGTTGGTGACGGTGGAGGATTTTGTTGTTTTAGTGTCGGAGTCACCTAGTGCAG”, the binding signal is 9790 fluorescence intensity (a.u.).

In the case of “CGTGTGACTGTTGCCGTGATGGTTTTGATGTTTGTTTTGGCGGAGTCACCTAGTGCAG”, the binding signal is 9180 fluorescence intensity (a.u.). To “TTTTCGCATGTTTCTTTTCTTTTTTTTTCTTTTCTTTTCCCGGAGTCACCTAGTGCAG” belongs 16600 fluorescence intensity (a.u.).
